Screening results from PubChem.
Only some compounds are listed: those with a hit (about 6.2% of all), similar ones and a draw of the others.
KB-V1 cytotox: KB-V1 MDR subline cytotoxicity. Potency, µM (series often up to 46.1 µM), usual class: cytotoxic. KB-V1 MDR cells viability, CellTiter-Glo, 72 h. 400,000 compounds, 3.4% hits; further: on the % scale 0 is the no-effect control and ±100 the full control effect; nearly all actives have a fitted effect of over 60% in size
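Drug-selected KB-V1 cells, grown in DMEM lacking phenol red with 10% FBS, receive compound titrations; after three days at 37 degrees C, surviving cell ATP is quantified by CellTiter-Glo luminescence and responses normalized and curve-fitted.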
HT1080 IDH1KD tx: HT-1080 IDH1 knockdown cell toxicity (counter line) | HT-1080 IDH1 knockdown viability, ATP luminescence, 48 h | Potency, µM (top dose mostly 46.1 µM), for the others: top-dose activity, negative = toxicity, hits mostly cytotoxic | 360,000 compounds, 2% hits | AID 686971;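 further: 0% = DMSO wells and -100% = cell-free medium wells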
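After a 2 h attachment period, IDH1KD HT-1080 cells took pin-transferred compound for 48 h at 37 °C; ATP-based luminescence after 10 min room-temperature reagent incubation reported viability.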
ATXN viability: viability counter-screen for ATXN expression inhibitors | Potency, µM (doses to about 56.7 µM), actives largely listed as cytotoxic | S2 cells (HEK-293 line with an ATXN2-luciferase reporter) viability, CellTiter-Fluor protease fluorescence, 24 h | 400,000 compounds, 0.49% hits; further: nearly all actives have a fitted effect of over 40% in size
HT1080NT lethal: kills 2HG-producing HT-1080-NT fibrosarcoma cells; HT-1080-NT fibrosarcoma viability, CellTiter-Glo ATP luminescence, 48 h; Potency, µM (series often up to 46.1 µM), for the others: at the top dose activity, negative = less viability, most hits filed as cytotoxic; 360,000 compounds, 1.6% hits;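 further: NT is the 2HG producing partner of a matched IDH1 knockdown line; 0% = DMSO-treated cells and -100% = media-only wells without cells; nearly all actives have a fitted effect of over 55% in size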
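Compounds were tested in concentration-response format on HT-1080-NT cells for 48 hours at 37 degrees C. Cell viability came from CellTiter-Glo luminescence; curves were classified by r2, response magnitude and activity.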
KB-3-1 tox: KB-3-1 parental cell cytotoxicity; KB-3-1 viability, CellTiter-Glo ATP luminescence, 72 h; 400,000 compounds, 1.4% hits; Potency, µM (doses to about 46.1 µM), usual class: cytotoxic; further: on the % scale 0 is the no-effect control and ±100 the full control effect; nearly all actives have a fitted effect of over 60% in size
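Luminescent ATP read-out (CellTiter-Glo) measures survival of drug-naive KB-3-1 cells after 72 h compound exposure at 37 °C. Titration series was screened from lowest to highest concentration, with DMSO vehicle plates as background controls.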
ATXN2 expr inh: reduces ATXN2 reporter expression in HEK-293 cells; HEK-293 ATXN2-luciferase reporter, luminescence, 24 h; Potency, µM (highest dose often 57 µM), for inactives: at the highest dose activity change, negative = inhibition, most hits filed as inhibitors; 360,000 compounds, 0.72% hits; further: on the % scale 0 is the no-effect control and ±100 the full control effect; nearly all actives have a fitted effect of over 55% in size
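qHTS (up to 57 uM final) was run with 24 h compound exposure of reporter cells at 37 °C. Each well was multiplexed: SteadyGlo luminescence measured ATXN2-luciferase expression after a fluorogenic Gly-Phe-AFC viability readout (25 uM final).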
Active calls of the source: *; i = inactive; ? = inconclusive; / = no result given; ! = repeats disagree. The call rests on the fitted dose curve; in most records, active means well fitted curve in the direction sought with a large enough effect; inconclusive means small, poorly fitted or top-dose-only effect, or another doubt; inactive means no such curve, though single readings can be large; an effect the other way counts as inactive or inconclusive. Potency means the concentration at half of the fitted maximal effect.

SMILES	KB-V1 cytotox	HT1080 IDH1KD tx	ATXN viability	HT1080NT lethal	KB-3-1 tox	ATXN2 expr inh
CCOC(=O)c1[nH]c(C)c(C(=O)Nc2cc(OC)ccc2OC)c1C	0.501µM*	0.562µM*	i	0.631µM*	1.26µM*	7.4%
Cc1cccc(NC(=S)N/N=C2/CCCCc3ccccc32)c1	16.4µM*	-27.4%	i	-21.1%	?	21.0%
CC(C)c1ccccc1NC(=O)CCc1nc2ccccc2s1	18.4µM*	-2.2%	i	-0.2%	i	5.7%
NNc1nnc2c3cc(F)ccc3n(CCc3ccccc3)c2n1	?	?	?	?	23.1µM*	?
CO[C@H]1[C@H](NC(=O)c2ccco2)c2ccccc2C12CCN(Cc1cnc(N(C)C)s1)CC2	/	/	i	/	/	/
CCC(=O)Nc1ccc(-c2nnc(SCc3ccccc3)n2C)cc1	i	/	/	/	i	/
O=C(Nc1nc2c(F)cccc2s1)c1ccc2c(c1)OCCO2	i	/	i	/	i	-66.4%
O=C(N/N=C1\CCc2ccccc21)c1ccncc1	i	-9.4%	i	-9.2%	i	50.2%
CCCC(=O)N1CCN(c2ccc(NC(=O)c3ccc([N+](=O)[O-])o3)cc2Cl)CC1	?	?	i	16.4µM*	?	?
COc1cc(OC)c2c(-c3cccc(-c4ccc(N(C)C)cc4)c3)cc(=O)oc2c1	?	1.3µM*	i	?	2.59µM*	1.2%
O=C(N/N=C/c1ccco1)c1cc(-c2ccncc2)nc2ccccc12	i	?	i	?	?	-10.7%
CCOC(=O)C1CCN(C(=O)c2cccc(N3C(=O)NC4CC3(C)Oc3ccc(C)cc34)c2)CC1 (centres undefined)	i	1.5%	i	-3.1%	i	4.0%
O=C(NC(=S)N1CCN(c2ccc([N+](=O)[O-])cc2)CC1)c1ccccc1	i	4.4%	i	-0.2%	i	4.4%
COC(=O)c1ccccc1NC(=O)CSc1nc(-c2ccco2)cc(C(F)(F)F)n1	?	3.55µM*	?	?	?	-19.5%
Cn1cnc([N+](=O)[O-])c1S(=O)(=O)c1ccc(Cl)cc1	i	6.51µM*	?	9.2µM*	i	?
N#Cc1ccc(OCC(O)CN2CCN(CC(O)COc3ccc(C#N)cc3)CC2)cc1 (centres undefined)	?	3.9%	i	8.5%	i	-36.1%
Cc1ccc(-c2csc(NC(=O)c3ccc4c(=O)n5c(nc4c3)CCCCC5)n2)cc1	10.3µM*	2.7%	i	11.5%	i	-25.6%
COc1ccc(-c2nnc(SCC(=O)c3ccc(C)o3)o2)cc1	23.1µM*	-2.3%	i	1.7%	?	-4.9%
S=C1NCCc2ccc(Cl)cc2C1c1ccccc1Cl (centres undefined)	i	-25.9%	i	-16.4%	i	-21.3%
O=C(N/N=C/c1cc2c(cc1Br)OCO2)c1cccnc1	?	0.9%	i	0.9%	i	20.6%
COc1ccc(N2CCN(C(=O)c3nc(SC)ncc3Cl)CC2)cc1	i	/	i	/	i	-7.8%
C=C1C=C(C(F)F)n2ncc(C(=O)N3CCc4ccccc4C3)c2N1	i	/	/	/	?	/
Cc1ccc(NC(=O)C(c2ccccc2)N2CCN(CC(=O)NC3CC3)CC2)cc1 (centres undefined)	20.6µM*	9.0%	i	-3.6%	i	1.5%
CCN1c2ccccc2N(C)C1(C)c1ccccc1 (centres undefined)	i	?	i	?	?	17.8µM*
CCOC(=O)c1[nH]c(C)c(CCC(=O)N2CCN(c3cccc(OC)c3)CC2)c1C	?	/	i	/	i	2.9%
SMILES	KB-V1 cytotox	HT1080 IDH1KD tx	ATXN viability	HT1080NT lethal	KB-3-1 tox	ATXN2 expr inh
COc1cc(-c2noc(C)n2)cc(OC)c1OC	i	4.6%	i	0.1%	i	10.5%
Cn1cnc([N+](=O)[O-])c1Sc1nc(N)nc2c1ncn2C1CC(O)C(CO)O1 (centres undefined)	5.17µM*	1.3µM*	?	2.31µM*	3.66µM*	-35.0%
CCN1CCN(CC(=O)Nc2ccc(-c3cccc4c(=O)cc(N5CCOCC5)oc34)c3sc4ccccc4c23)CC1	/	/	/	/	/	-14.7%
COc1cc(C(=O)NCc2ccc(C)cc2)ccc1OC(F)F	23.1µM*	-5.0%	i	3.3%	i	1.8%
COc1cccc(C(=O)NCCS(=O)(=O)NCc2ccc3c(c2)OCO3)c1	18.4µM*	-5.5%	i	-12.3%	i	2.2%
CC1CN(C(=O)COC(=O)/C=C/c2ccccc2)CC(C)O1 (centres undefined)	i	1.8%	i	-3.8%	i	/
Cc1csc(SCC(=O)Nc2cccc(C)c2C)n1	16.4µM*	10.4%	i	-0.9%	i	-3.8%
CCN(C(=O)c1cc2c(=O)oc3ccc(C)cc3c2s1)c1ccccc1C	i	/	i	/	i	-2.7%
CC1CC2CCCC(O)=C2C(=O)O1 (centres undefined)	i	-1.6%	i	-3.5%	i	1.9%
CCN(CC)C1CCN(C(=O)c2cnn(-c3nccc(-c4ccccc4OC)n3)c2-c2ccco2)C1 (centres undefined)	/	/	i	/	/	/
CC(C)(C)c1ccc(Cn2c(=N)n(CC(O)c3ccco3)c3ccccc32)cc1 (centres undefined)	?	20.6µM*	21.2µM*	23.1µM*	?	?
COc1cc(OC)c(OC)cc1/C=C/c1cc[n+](C)c2ccccc12	i	/	/	/	14.6µM*	/
Cc1sc2nc(CN3CCOCC3)nc(NCCc3ccccc3)c2c1C	8.2µM*	-0.8%	i	-10.4%	i	-9.4%
CCCCn1c(SCC(=O)c2ccc(OC)cc2OC)nc2cc(S(N)(=O)=O)ccc21	18.4µM*	-3.2%	i	-6.3%	i	3.0%
O=C1c2ccccc2C(=O)c2c1cccc2N1CCCC1	14.6µM*	-17.1%	?	-14.8%	i	10.1%
O=C1C(=O)N(CCS(=O)(=O)c2ccccc2)c2ccc(Cl)cc21	i	?	i	?	16.4µM*	-14.5%
Cc1ccc(C(C(=O)NC2CCCC2)N(C(=O)Cc2cccs2)c2ccc3c(c2)OCCO3)cc1 (centres undefined)	20.6µM*	-12.8%	i	-7.1%	i	-12.3%
c1ccc(-c2sc3ccccc3c2-c2ccc(OCCN3CCCC3)cc2)cc1	?	-10.7%	?	?	?	25.1µM*
O=[N+]([O-])c1ccc(N2CCOCC2)c(S(=O)(=O)N2CCOCC2)c1	i	-0.3%	?	-0.7%	i	8.8%
CSCc1ccc(C(=O)OCc2nc3ccccc3s2)o1	?	-3.9%	i	-4.7%	i	78.8%
